Source: PubChem (Broad Institute)
Only some compounds are listed: those with a hit (about 2% of all), similar ones and a draw of the others.
ID4 binder = binders of human ID4 protein; 31,000 tested, 1.2% active; calls only; small molecule microarray, Flag-ID4 binding, fluorescence F/B; call rule not given here;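 also: a binder raises fluorescence above local background on the spot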
Target sequence (P47928 whole entry, looked up): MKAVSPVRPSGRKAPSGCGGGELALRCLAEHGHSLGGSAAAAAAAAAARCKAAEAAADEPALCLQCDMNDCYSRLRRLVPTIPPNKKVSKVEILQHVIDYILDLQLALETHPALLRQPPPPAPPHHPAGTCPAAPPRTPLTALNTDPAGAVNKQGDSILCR
p53 PUMA act = re-activators of the mutant p53 pathway; SW480 PUMA-promoter luciferase, p53 mutant reactivation; activation, % at 9.98 µM; 28,000 tested, 1.5% active; in the data active = activation above about 52%
STK33 kin inh = inhibitors of human STK33 kinase | inhibition, % at 12.5 µM | 27,000 tested, 0.44% active | ADP-Glo luminescence, MBP substrate | Q9BYT3 | AID 2322; in the data active = inhibition above about 20%
Target sequence (Q9BYT3 whole entry, looked up): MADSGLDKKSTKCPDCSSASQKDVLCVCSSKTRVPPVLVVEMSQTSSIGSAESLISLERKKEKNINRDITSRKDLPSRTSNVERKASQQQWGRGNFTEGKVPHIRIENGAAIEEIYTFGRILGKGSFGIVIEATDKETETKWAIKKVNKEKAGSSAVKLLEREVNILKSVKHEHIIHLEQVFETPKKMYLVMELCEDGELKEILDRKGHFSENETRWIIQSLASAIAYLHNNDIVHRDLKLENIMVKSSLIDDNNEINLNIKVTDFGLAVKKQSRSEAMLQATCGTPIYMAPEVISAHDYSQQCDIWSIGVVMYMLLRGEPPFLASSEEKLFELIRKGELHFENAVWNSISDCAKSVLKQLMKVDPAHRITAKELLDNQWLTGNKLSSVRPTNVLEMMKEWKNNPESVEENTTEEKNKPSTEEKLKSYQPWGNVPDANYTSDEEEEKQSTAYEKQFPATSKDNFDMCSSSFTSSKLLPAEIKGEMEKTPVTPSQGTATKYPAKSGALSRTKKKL
Each line names hits and unclear results; the compound was inactive in the other large screens.

Cc1noc(C)c1NC(=O)N(C)C[C@H]1OCCCC[C@@H](C)Oc2ccc(NS(C)(=O)=O)cc2C(=O)N([C@@H](C)CO)C[C@H]1C	none (no result: STK33 kin inh)
COC(=O)C1=C(C)Nc2ncnn2C1c1ccccc1[N+](=O)[O-] (stereo not drawn)	none
CCc1ccc(OCC(=O)Nc2cc(OC)ccc2OC)c(Br)c1	p53 PUMA act 58.0
CC(=O)c1ccc(N2CCOCC2)cc1O	none (no result: p53 PUMA act, STK33 kin inh)
COC(=O)c1cccc(-n2c(CCC(=O)O)ccc2-c2cccs2)c1	p53 PUMA act 62.7
O=C(CSc1ncccn1)Nc1ccc(Cl)cc1Cl	p53 PUMA act 134
CC(C)[C@H](N)C(=O)N[C@@H](Cc1c[nH]c2ccccc12)C(=O)O	none (no result: ID4 binder)
C[C@@H]1CN([C@@H](C)CO)C(=O)CCCn2nncc2CO[C@H]1CN(C)CC1CCCCC1	ID4 binder active (no result: p53 PUMA act)
O=Cc1c2[nH]c3ccccc3c2cc2[nH]c3ccccc3c12	none
C[C@H](CO)N1C[C@H](C)[C@@H](CN(C)CC2CCCCC2)OCc2cn(nn2)CCCC1=O	ID4 binder active (no result: p53 PUMA act)
COc1cccc(-c2cnc3c(c2)C(=O)N([C@H](C)CO)C[C@@H](C)[C@H](CN(C)Cc2cccnc2)O3)c1	ID4 binder active (no result: STK33 kin inh)
O=c1cc(-c2ccccc2)oc2cccc(O)c12	none (no result: p53 PUMA act)
O=C1c2ccc(O)cc2C(=O)c2ccc(O)cc21	STK33 kin inh 33.8
CCOc1ccc(N2C(=O)CC(Sc3nc(O)c(CC)c(=O)[nH]3)C2=O)cc1 (stereo not drawn)	ID4 binder active
O=C(CCn1cnc2ccccc2c1=O)Nc1ccc(F)c(C(F)(F)F)c1	none
CC1(C)CC(=O)C(C=NCCN2CCN(C(=O)Nc3ccc(Cl)c(Cl)c3)CC2)=C(O)C1	none (no result: STK33 kin inh)
COc1cc(OC)cc(-c2nnc(SCC(=O)Nc3sc4c(c3C#N)CCCC4)o2)c1	none
CCOc1ccc(NC(=O)CSc2nc3nc(C)cc(C)n3n2)cc1	none
OCCSc1nnc(-c2ccccc2O)n1-c1ccccc1	none
COc1ccc(-c2cc(=O)[nH]c(SCC(=O)Nc3cccc(Cl)c3C)n2)cc1	none
C[C@H](CO)N1C[C@H](C)[C@@H](CN(C)C(=O)Nc2ccccc2F)OCc2cnnn2CCCC1=O	ID4 binder active
C[C@@H]1CN([C@@H](C)CO)C(=O)c2cc(-c3ccc(F)cc3)cnc2O[C@@H]1CN(C)C(=O)Nc1ccccc1F	ID4 binder active (no result: STK33 kin inh)
CN(C)c1nc(N)nc(CSc2nnnn2C)n1	none
O=C(NCc1cccnc1)c1cc(-c2ccccc2)on1	none
C/C=C/c1cnc2c(c1)C(=O)N([C@@H](C)CO)C[C@@H](C)[C@@H](CN(C)C(=O)Nc1cccc(OC)c1)O2	none (no result: ID4 binder, STK33 kin inh)
O=S1(=O)CCC(N(S(=O)(=O)c2ccc(F)cc2)S(=O)(=O)c2ccc(Cl)cc2)C1 (stereo not drawn)	none (no result: ID4 binder, p53 PUMA act)
CCCOc1ccc2oc(=O)c3c(c2c1)CCCN3C(=O)CN(C)c1ccc(C)cc1	none (no result: STK33 kin inh)
Nc1nc(CSc2ccccn2)nc(Nc2ccccc2)n1	p53 PUMA act 89
CC(=O)Nc1ccc(C(=O)Nc2ccc(S(=O)(=O)Nc3nccs3)cc2)cc1	none
CO[C@@H]1CN(C)C(=O)c2ccc(NC(C)=O)cc2OC[C@@H](C)N(CCc2ccccc2)C[C@H]1C	ID4 binder active (no result: p53 PUMA act, STK33 kin inh)
COc1ccc(S(=O)(=O)N(CC(=O)Nc2ccccc2)C2CCCCC2)cc1Cl	none
NCCCCCCNC(=O)[C@H]1C[C@H]2C(=O)N[C@@H](Cc3ccccc3)C(=O)N2[C@H]1c1cccc(OCCO)c1	ID4 binder active (no result: p53 PUMA act)
Cc1ccc(C(=O)Nc2ccccc2C(=O)N2CCCC2)cc1S(=O)(=O)N1CCOCC1	none
Cc1noc(C)c1NC(=O)N(C)C[C@H]1OCCCC[C@@H](C)Oc2ccc(NS(=O)(=O)c3c(C)noc3C)cc2C(=O)N([C@H](C)CO)C[C@@H]1C	none (no result: ID4 binder, p53 PUMA act)
O=C1c2cccc3cccc(c23)C(=O)N1CCCSc1ncn[nH]1	none
C[C@H]1CN([C@@H](C)CO)C(=O)c2cccc(NC(=O)c3cnccn3)c2O[C@@H]1CN(C)C(=O)Nc1ccccc1	ID4 binder active (no result: STK33 kin inh)
CCc1ccc(OCC(=O)Nc2ccccc2C#N)cc1	p53 PUMA act 64
C[C@H]1CCCCO[C@@H](CN(C)C(=O)C2CCCCC2)[C@@H](C)CN([C@@H](C)CO)C(=O)c2cc(NC(=O)c3ccncc3)ccc2O1	none (no result: STK33 kin inh)
Cc1nc2nc(NCc3cccc([N+](=O)[O-])c3)[nH]n2c(=O)c1Cc1ccccc1	none
Cc1nccc(-c2cccc(NS(=O)(=O)c3ccccc3C(F)(F)F)c2)n1	none (no result: ID4 binder, p53 PUMA act)
COC(=O)CCC(=O)Nc1ccc(C#N)cc1	none
O=C(O)c1cccc(CSc2nnc(-c3ccco3)o2)c1	ID4 binder active
Cc1cc(OCC(=O)Nc2ccc(-c3nc4ccccc4s3)c(O)c2)ccc1Cl	none
CNC[C@H]1OCCCC[C@@H](C)Oc2ccc(NS(=O)(=O)c3cccs3)cc2C(=O)N([C@H](C)CO)C[C@H]1C	none (no result: STK33 kin inh)
CC(NS(=O)(=O)c1ccc(Cl)cc1)C(=O)Nc1cc(Cl)ccc1Oc1ccccc1 (stereo not drawn)	none
CC(C)Cc1ccc(/C=C/C(=O)N2CCOCC2)cc1	p53 PUMA act 81 (no result: STK33 kin inh)
CNC[C@H]1Oc2ccc(NC(=O)CCN3CCOCC3)cc2CC(=O)N([C@@H](C)CO)C[C@@H]1C	ID4 binder active
Cc1c(C#N)c(Sc2n[nH]c(=O)n2C2CCCCC2)nc2ccccc12	none (no result: ID4 binder, p53 PUMA act)
COC(=O)c1cccc(NC(=O)COc2ccc(I)cc2)c1	none
COc1ccc(C(=O)CSc2nc3cc(C)c(C)cc3[nH]2)cc1	none
CCc1ccc(OCC(=O)Nc2ccc(-c3nc4ccccc4s3)c(O)c2)cc1	p53 PUMA act 122.8
Cc1ccc(C2C(C(=O)c3sc(-c4ccccc4)nc3C)C(=O)C(=O)N2CCN(C)C)o1 (stereo not drawn)	none
Cc1nc2cc(NC(=O)NCc3ccco3)ccc2o1	p53 PUMA act 58
CCc1ccc(OCC(=O)Nc2ccccc2C(=O)OC)c(Br)c1	p53 PUMA act 58.7
O=C(O)c1cc(O)c2c(c1)C(=O)c1cc(O)cc(O)c1C2=O	none (no result: ID4 binder, p53 PUMA act)
CCOc1cccc2cc(C(=O)NCc3ccco3)c(=O)oc12	none
CC(=O)NCc1c(F)cccc1Cl	none (no result: ID4 binder, p53 PUMA act)
COc1cc2ncnc(Nc3ccc(OCc4ccccc4)cc3)c2cc1OC	none (no result: ID4 binder)
O=C(Nc1ccccc1)c1ccc(NCc2cccnc2)c([N+](=O)[O-])c1	none
CC(C)(C)NC(=O)c1cccc(NC(=O)COc2ccc3ccccc3c2)c1	none
CCOC(=O)c1c(NC(=O)C2CC(c3ccccc3Cl)=NO2)sc(C)c1C (stereo not drawn)	none
Cc1sc(NC(=S)NC(=O)c2ccco2)c(C(N)=O)c1C	p53 PUMA act 59
O=C(C1=C[C@@H](c2ccc3c(c2)Cc2ccccc2-3)C[C@@H](OCCCCO)O1)N1CCN(Cc2ccc3c(c2)OCO3)CC1	none (no result: p53 PUMA act)
COc1ccc(NC(=O)CN2CCN(S(=O)(=O)c3ccccc3)CC2)cc1	none
Cc1nc([N+](=O)[O-])c(Sc2nc3ccccc3[nH]2)n1Cc1ccccc1	p53 PUMA act 65.6
O=C(NCc1ccccn1)Nc1ccc(F)cc1F	none
